Source: PubChem (National Center for Advancing Translational Sciences (NCATS))
ATXN viability = cell viability loss in ATXN counter-screen | S2 cells (HEK-293 line with an ATXN2-luciferase reporter) viability, CellTiter-Fluor protease fluorescence, 24 h | Potency, µM (highest dose often 56.7 µM), usual class: cytotoxic | 400,000 compounds, 0.49% hits; also: nearly all actives have a fitted effect of over 40% in size
HT1080NT lethal = kills 2HG-producing HT-1080-NT fibrosarcoma cells. HT-1080-NT fibrosarcoma viability, CellTiter-Glo ATP luminescence, 48 h. Potency, µM (series often up to 46.1 µM), without a hit: at the highest dose activity, negative = less viability, hits mostly cytotoxic. 360,000 compounds, 1.6% hits;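 also: NT is the 2HG producing partner of a matched IDH1 knockdown line; 0% = DMSO-treated cells and -100% = media-only wells without cells; nearly all actives have a fitted effect of over 55% in size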
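HT-1080-NT; 750 cells/well; 5% FBS RPMI; 48 h compound, 37 degrees C; CellTiter-Glo luminescence; curve fitting and curve-class assignment.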
KB-3-1 tox = KB-3-1 parental cell cytotoxicity; KB-3-1 viability, CellTiter-Glo ATP luminescence, 72 h; Potency, µM (doses to about 46.1 µM), actives largely listed as cytotoxic; 400,000 compounds, 1.4% hits; AID 1347075; also: % is scaled to controls: 0 for no effect and ±100 for the full control effect; nearly all actives have a fitted effect of over 60% in size
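Luminescent ATP read-out (CellTiter-Glo) measures survival of drug-naive KB-3-1 cells after 72 h compound exposure at 37 °C. Titration series was screened from lowest to highest concentration, with DMSO vehicle plates as background controls.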
KB-V1 cytotox = KB-V1 MDR subline cytotoxicity | KB-V1 MDR cells viability, CellTiter-Glo, 72 h | Potency, µM (titrated, usually from 46.1 µM), hits mostly cytotoxic | 400,000 compounds, 3.4% hits; also: % is scaled to controls: 0 for no effect and ±100 for the full control effect; nearly all actives have a fitted effect of over 60% in size
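Drug-selected KB-V1 cells, grown in DMEM lacking phenol red with 10% FBS, receive compound titrations; after three days at 37 degrees C, surviving cell ATP is quantified by CellTiter-Glo luminescence and responses normalized and curve-fitted.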
HT1080 IDH1KD tx = toxicity to HT-1080 IDH1 knockdown cells (counter line) | HT-1080 IDH1 knockdown viability, ATP luminescence, 48 h | Potency, µM (highest dose often 46.1 µM), without a hit: top-dose activity, negative = toxicity, actives largely listed as cytotoxic | 360,000 compounds, 2% hits;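 also: 0% = DMSO wells and -100% = cell-free medium wells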
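HT-1080-IDH1KD cells (IDH1 knocked down), 750/well in RPMI with 5% FBS, treated with compound 48 h at 37 degrees C. Viability by CellTiter-Glo luminescence, normalised to DMSO and no-cell wells; concentration-response curves classed.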
ATXN2 expr inh = reduces ATXN2 reporter expression in HEK-293 cells; HEK-293 ATXN2-luciferase reporter, luminescence, 24 h; Potency, µM (titrated, usually from 57 µM), for inactives: top-dose activity change, negative = inhibition, hits mostly inhibitors; 360,000 compounds, 0.72% hits; AID 1745845; also: % is scaled to controls: 0 for no effect and ±100 for the full control effect; nearly all actives have a fitted effect of over 55% in size
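qHTS (up to 57 uM final) was run with 24 h compound exposure of reporter cells at 37 °C. Each well was multiplexed: SteadyGlo luminescence measured ATXN2-luciferase expression after a fluorogenic Gly-Phe-AFC viability readout (25 uM final).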
Active calls of the source: *; i = inactive; ? = inconclusive; . = no result shown; ! = not confirmed by another sample; [ ] = remark or other dose. A selection: hits, their analogues and other compounds. The true share with any hit is near 6.2%. Calls follow the shape of the dose curve; as a rule, active = well fitted curve in the direction sought with a large enough effect; inconclusive = small, poorly fitted or top-dose-only effect, or another doubt; inactive = no such curve, though single readings can be large; an effect the other way counts as inactive or inconclusive. Potency is read from the fitted curve at half-maximal effect.

SMILES	ATXN viability	HT1080NT lethal	KB-3-1 tox	KB-V1 cytotox	HT1080 IDH1KD tx	ATXN2 expr inh
O=C1NC(=O)C(Cc2ccccc2)(Cc2ccccc2)C(=O)N1Cc1ccccc1	i	?	?	16µM*	?	-14%
C[C@]12CCC3C(CC[C@H]4CC(O)CC[C@]34C)C1CC/C2=N/NC(=O)c1ccncc1 (stereo not given in full)	?	-24%	i	i	-1%	-34%
CCCCn1c(N)c(C(=O)OCCOC)c2nc3ccccc3nc21	.	14%	i	?	16%	-28%
Cc1nc2c(-c3ccccc3)c(C)nn2c(C)c1CCC(=O)N1CCC2(CC1)OCCO2	i	10%	i	13µM*	3%	-7%
CCOc1c(Cl)cc(CNCCc2c[nH]c3ccccc23)cc1OC	.	?	?	21µM*	-8%	.
CC(C)CCn1c(N)c(C(=O)OCC2CCCO2)c2nc3ccccc3nc21 (stereo not given)	i	?	i	?	21µM*	-8%
CC[C@H]1CN2CCc3cc(OC)c(OC)cc3C2C[C@@H]1C[C@H]1NCCc2cc(OC)c(OC)cc21 (stereo not given in full)	?	0.052µM*	0.21µM*	2.1µM*	0.052µM*	-76%
CCN1c2nc3ccccn3c(=O)c2CC2(C(=O)N(C)C(=O)N(C)C2=O)C1C (stereo not given)	i	8%	i	16µM*	4%	-2%
CCOc1cccc(CNCCc2c(C)[nH]c3ccc(OC(F)(F)F)cc23)c1O	?	?	i	23µM*	18µM*	.
Cc1cc(C)nc(N2CCCC(C(=O)Nc3nc4ccc(S(C)(=O)=O)cc4s3)C2)n1 (stereo not given)	i	-25%	?	?	?	-8%
O=C(O)C1=CC2c3ccccc3C1c1ccccc12	i	1%	i	i	8%	-10%
O=C(c1ccccc1Cl)N1CCC(c2nc3ccccc3s2)CC1	?	.	i	13µM*	.	0%
CN(C)C1(CNC(=O)c2ccc(NS(=O)(=O)c3ccc(Cl)c(Cl)c3)cc2)CCCCC1	i	-11%	i	i	-15%	-8%
Cn1c(=O)n(C)c2cc(CNCCc3ccccc3F)ccc21	i	.	i	i	.	-9%
C[C@H]1CN([C@@H](C)CO)C(=O)c2cccc(NC(=O)c3ccc(-c4nccs4)cc3)c2O[C@@H]1CN(C)C(=O)Nc1cccc2ccccc12	i	-8%	i	i	-10%	-2%
CCCCCCn1c(N)c(C(=O)NCCN2CCOCC2)c2nc3ccccc3nc21	i	?	?	?	?	-15%
CC(=O)/C=C/c1ccccc1	i	13%	i	i	7%	4%
CCc1ccc(-n2nc(C)c3c2NC(=O)CSC3c2ccc(OC)cc2OC)cc1 (stereo not given)	i	.	?	i	.	?
Cc1cccc(NP(=O)(Oc2ccccc2F)Oc2ccccc2F)c1	i	-24%	?	18µM*	?	-16%
CN1CCC(OC(=O)C2c3ccccc3Oc3ccccc32)CC1	i	-21%	i	i	-3%	-7%
C[C@@H]1O[C@@H](O[C@@H]2C=C3CCC4C(CC[C@]5(C)[C@@H](c6ccc(=O)oc6)CC[C@]45O)[C@@]3(C)CC2)[C@H](O)[C@H](O)[C@H]1O (stereo not given in full)	?	0.0073µM*	0.01µM*	?	0.0092µM*	-82%
C[C@]12CC[C@@H]3[C@@H](CCC4=CC(=O)CC[C@@H]43)[C@@H]1CC[C@@H]2OC(=O)CCc1ccccc1	i	.	.	.	.	14%
Cc1nc2cc(F)ccc2n1C1CCN(Cc2nnnn2CCc2ccccc2)CC1	i	-23%	i	12µM*	-17%	-14%
CCCCn1c(O)c(/C=C2/C=CC=N2)c(=O)[nH]c1=O	?	15µM*	i	i	?	4%
COc1ccc(CN2CCN(Cc3ccccc3)CC2)c(OC)c1	i	-15%	i	23µM*	-23%	-12%
SMILES	ATXN viability	HT1080NT lethal	KB-3-1 tox	KB-V1 cytotox	HT1080 IDH1KD tx	ATXN2 expr inh
C[CH2][Hg][S]c1ccccc1C(=O)O	4.5µM*	2.3µM*	5.2µM*	21µM*	3.3µM*	6.3µM*
COc1cccc(NP(=O)(Oc2ccc(Cl)cc2)Oc2ccc(Cl)cc2)c1	?	?	?	13µM*	?	-30%
COc1ccccc1CNc1nc(NCc2ccccc2SC)c2sccc2n1	?	?	?	?	18µM*	?
CCCCCn1c(N)c(C(=O)NCCN2CCOCC2)c2nc3ccccc3nc21	i	16µM*	?	?	18µM*	-32%
C=CC[C@]1(O)CC[C@H]2[C@@H]3CCC4=CC(=O)CCC4=C3C=C[C@@]21C	i	.	.	.	.	1%
CCc1ccc2nc(N3CCC(C(=O)N4CCC5(CC4)OCCO5)CC3)sc2c1	i	?	?	i	-25%	-10%
O=C(CN1CC=C(c2ccccc2)CC1)Nc1cc(Cl)ccc1Cl	i	5%	i	?	8%	-1%
CC1CCN(C(=O)Cn2c3ccccc3c3nc4n(c(=O)c32)CCCS4)CC1	?	-9%	i	i	-5%	-19%
CCOC(=O)CC(SP(=S)(OC)OC)C(=O)OCC (stereo not given)	i	.	.	.	.	11%
CCC(=O)Nc1ccc(C(=O)OCc2ccccc2Cl)cc1	?	3%	i	15µM*	3%	70%
Cc1[nH]c2ccc(OC(F)(F)F)cc2c1CCNCc1ccc(Cl)cc1	?	?	?	?	15µM*	20µM*
C/C1=C\[C@@H](C)C/C=C/[C@H]2[C@@H]3O[C@]3(C)[C@@H](C)[C@H]3[C@H](Cc4c[nH]c5ccccc45)NC(=O)[C@]32C(=O)/C=C/C(=O)[C@@H]1O	32µM*	-22%	i	i	?	?
Cc1c(C(=O)Nc2cccc(C(F)(F)F)c2)cc(-c2ccccc2)n1CCCN1CCOCC1	.	.	.	.	.	-14%
OC(c1ccccc1)(c1ccccc1)C1CCNCC1	i	-19%	i	i	-2%	8%
COC(=O)C1=C(C(=O)OC)C2c3ccccc3C1c1ccccc12	i	9%	i	15µM*	9%	7%
Cc1cc(C=C(C#N)C#N)ccc1N1CCCC1	i	4%	i	i	8%	-7%[11.3 µM]
CC(=O)NC1CCSC1=O (stereo not given)	i	.	.	.	.	7%
CCCCOP(=O)(c1ccc(N(C)C)cc1)C(Nc1ccccc1)c1ccccc1 (stereo not given)	?	-10%	?	3.7µM*	-18%	?
O=C(O)C(F)(F)S(=O)(=O)O	?	17%	i	i	17%	-35%
CCS(=O)(=O)N1Cc2cc(C(=O)N(C)C)nc(-c3cccc(-c4ccc(F)cc4)c3)c2[C@@H]1CCO	i	1%	i	i	-1%	3%
